According to PubChem BioAssay (NCI):
This is part of a sample that, as a whole, favours compounds with a hit. Of some 83,000 tested, about 20% had one in any assay.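 Interpretation: 100, growth as untreated; towards 0, rising growth inhibition; 0, no net growth; 0 to -100, cell death. Compounds scoring below 10 were considered active.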 Unmarked numbers belong to inactive results. Calls of active or inactive are those of the source.

Tests used:
Experiment in all cases: NCI-60 one-dose screen, 48 h (100 = growth as untreated, 0 = no growth, -100 = all killed)
Settings in all cases: 10 µM unless noted
[1] = test system: SR leukemia
[2] = test system: RPMI-8226 leukemia
[3] = test system: OVCAR-8 ovarian
[4] = test system: OVCAR-5 ovarian
[5] = test system: OVCAR-4 ovarian
[6] = test system: SK-OV-3 ovarian
[7] = test system: IGROV1 ovarian
[8] = test system: OVCAR-3 ovarian
[9] = test system: HS 578T breast
[10] = test system: NCI/ADR-RES ovarian

SMILES	growth [1]	growth [2]	growth [3]	growth [4]	growth [5]	growth [6]	growth [7]	growth [8]	growth [9]	growth [10]
c1ccc2c(c1)Oc1ccccc1C2C1c2ccccc2Oc2ccccc21	86.3%	103%	101%	89.7%	84%	105%	91.5%	98.4%	99.6%	95.3%
O=C(CNc1ccc(Cl)cc1)Nc1ccc(-c2nc3ccccc3s2)cc1	11.5%	46%	66.4%	121%	23.1%	89.7%	34.3%	28.9%	84.1%	64.5%
CCOC(=O)CC/C(C)=N\Nc1ccc([N+](=O)[O-])cc1	39%	59.8%	56.9%	84.3%	77.2%	57.8%	71%	86.1%	88.6%	80.3%
COc1cccc2nc(Nc3ccc(NC(=O)c4ccc5ncccc5c4)cc3)ccc12	65.7%	33.4%	72.3%	99.3%	89.7%	86.4%	105%	105%	66.7%	86%
CC(=O)Nc1ccc(S(=O)(=O)NC(CCC(=O)Nc2ccc(Cl)cc2)C(=O)O)cc1 (stereo not given)	77.9%	99.1%	97.4%	77.7%	94%	93.7%	112%	107%	98.4%	100%
NC(=S)NN=C1CCCCC1	72.1%	68.8%	68.6%	104%	53.6%	73%	83.7%	38%	82.3%	72.6%
Cc1ccc2nc(SCn3nnc4ccccc4c3=O)[nH]c2c1	112%	94.4%	109%	89.5%	78.4%	103%	83.7%	104%	107%	88.8%
COc1cc(C(=O)N2CCN(C(=O)c3ccco3)CC2)c(N)cc1OCc1ccccc1	86.5%	71.9%	99.8%	107%	92.9%	113%	-5.4% (active)	105%	91.9%	102%
CC(CCc1ccccc1)NC(=O)c1n[nH]c(=O)c2ccccc12 (stereo not given)	60.7%	85.6%	101%	118%	102%	118%	3.79% (active)	112%	96.8%	121%
O=Nc1c(-c2c(O)[nH]c3ccc([N+](=O)[O-])cc23)[nH]c2ccc(O)cc12	0.378% (active)	-7.92% (active)	7.71% (active)	110%	19.7%	-9.52% (active)	6.36% (active)	4.31% (active)	1.21% (active)	42%
CCN1C(=O)N(CC)C2C1NN=c1s/c(=C\c3cccc(F)c3)c(=O)n12 (stereo not given)	4.36% (active)	-0.526% (active)	21.2%	55.6%	44.1%	72.3%	29.9%	-2.21% (active)	17.9%	5.73% (active)
Nc1nc(Cl)c2c(ncn2Cc2ccc(CCl)cc2)n1	83.2%	33.8%	49.4%	109%	96.1%	103%	76.5%	68.3%	94.1%	98.4%
CCCCCCc1nc2c(c(C)nn2-c2ccccc2)c2c1CCCCC2	97.7%	105%	107%	114%	115%	95%	109%	107%	106%	110%
Nc1nn2cc(-c3ccc(Cl)s3)nc2c2ccccc12	49.7%	92%	105%	79.1%	87.5%	103%	44.7%	77.8%	96.7%	86.7%
Cc1cc(NC(=O)COC(=O)c2sc3cc(F)ccc3c2Cl)no1	108%	114%	112%	100%	105%	111%	-31.8% (active)	120%	123%	107%
CCOc1ccc(/C=C/C=N/NC(N)=S)cc1	70.4%	39.7%	100%	90.9%	73.2%	110%	53.5%	73.7%	95.3%	82.6%
CCCCNc1nnc(-c2cc(-c3cc4ccccc4o3)nn2-c2ccccc2)o1	76.5%	77.9%	88%	105%	86.7%	99.4%	63.9%	66%	93.1%	87.5%
COc1ccc(/C=C/C(=O)c2cccc(B(O)O)c2)cc1O	6.45% (active)	5.96% (active)	60.1%	88.4%	73.9%	58.1%	18.2%	-6.95% (active)	32.9%	48.9%
O=C(Cc1c(F)cccc1Cl)Nc1ccc(S(=O)(=O)Nc2ncccn2)cc1	52%	70.4%	113%	103%	101%	102%	-23.2% (active)	109%	111%	108%
CC(C)(C)OC(=O)N[C@@H](Cc1ccccc1)C(=O)N(Cc1ccccc1)C1(C(=O)NCc2ccccc2)CCN(Cc2ccccc2)CC1	-0.167% (active)	22.8%	22.6%	31.1%	24.2%	69.9%	59.1%	48.5%	71.5%	12.1%
Nc1ccc(S(=O)(=O)c2ccc(Cl)cc2)cc1	112%	101%	107%	90.1%	110%	109%	97.3%	98.8%	96%	95.2%
CC/C=C\C/C=C\C[C@H]1C/C=C2/C(=O)C=C[C@H]2C/C=C\CCC(=O)O1	4.9% (active)	4.52% (active)	0.0569% (active)	25.4%	42.6%	31.3%	3.81% (active)	-12.1% (active)	40.2%	17.9%
COc1ccc(C(=O)/C=C/c2cccc([N+](=O)[O-])c2)c(OC)c1	4.78% (active)	-16.8% (active)	18.2%	41.9%	26.6%	77%	7% (active)	18.6%	74.6%	11.2%
COc1ncc(-c2ccc3ncnc(Nc4cccc(Cl)c4)c3c2)cc1NS(=O)(=O)C1CC1	46.9%	26.7%	41.7%	28%	34.8%	8.08% (active)	-38.6% (active)	20.1%	13.6%	40.8%
O=c1[nH]c(-c2cn(-c3ccc(Cl)cc3)nn2)nc2ccccc12	80.4%	83.5%	48.5%	102%	36%	38.9%	74.1%	85.4%	37%	63.9%
CSc1ccccc1C#C/C=C\C#Cc1ccccc1N1CCCC1=O	12.5%	22.2%	74.9%	72.2%	59.7%	85.8%	-32.2% (active)	50.9%	98%	41.5%
O=C(CCl)NCCNc1nccc(Nc2ccc(S(=O)(=O)Nc3ccccn3)cc2)n1	19.4%	14.8%	32.7%	15.7%	29.4%	61.9%	8.94% (active)	-6.7% (active)	73.1%	46.5%
C=CC(=O)N[C@H](/C=C/C(=O)OCC)Cc1ccc(-c2cc(Cl)cc(Cl)c2)cc1	68.7%	73.8%	76.6%	95.5%	83.6%	94.6%	93%	89.5%	94.8%	81.8%
